Compound activity: PubChem, National Center for Advancing Translational Sciences (NCATS)
Hits are enriched below; roughly 0.87% of the tested compounds scored in any of these assays.
WRN inhibitor: WRN helicase (human) inhibition. Potency, µM (titrated, usually from 114 µM), inactives show at the highest dose activity change, negative = inhibition, most hits filed as inhibitors. Q14191. AID 651768. WRN helicase unwinding, fluorescent forked duplex, kinetic. 0.46% of 360,000 active; also: nearly all actives have a fitted effect of over 55% in size
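Primary qHTS, 1536-well format. 20 nM WRN + compound, 15 min RT; start with 100 nM forked fluorophore/quencher duplex, 2 mM ATP (final); kinetic read ex 525/em 598 nm.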
BLM helicase inh: blocks DNA unwinding by human BLM helicase | P54132 | recombinant BLM DNA unwinding, fluorescence dequenching | Potency, µM (top dose mostly 56.1 µM), for inactives: at the top dose activity change, negative = inhibition, most hits filed as inhibitors | 0.2% of 350,000 active | AID 2528;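 also: plate controls were vehicle for no effect and no enzyme for full effect; nearly all actives have a fitted effect of over 35% in size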
FEN1 inhibitor: blocks human flap endonuclease 1. P39748. Potency, µM (titrated, usually from 114 µM), for the others: at the highest dose activity change, negative = inhibition, usual class: inhibitors. Recombinant FEN1 flap cleavage, fluorescence, 15 min. 0.35% of 390,000 active. AID 588795; also: nearly all actives have a fitted effect of over 65% in size
Target sequence (P39748 whole entry, looked up): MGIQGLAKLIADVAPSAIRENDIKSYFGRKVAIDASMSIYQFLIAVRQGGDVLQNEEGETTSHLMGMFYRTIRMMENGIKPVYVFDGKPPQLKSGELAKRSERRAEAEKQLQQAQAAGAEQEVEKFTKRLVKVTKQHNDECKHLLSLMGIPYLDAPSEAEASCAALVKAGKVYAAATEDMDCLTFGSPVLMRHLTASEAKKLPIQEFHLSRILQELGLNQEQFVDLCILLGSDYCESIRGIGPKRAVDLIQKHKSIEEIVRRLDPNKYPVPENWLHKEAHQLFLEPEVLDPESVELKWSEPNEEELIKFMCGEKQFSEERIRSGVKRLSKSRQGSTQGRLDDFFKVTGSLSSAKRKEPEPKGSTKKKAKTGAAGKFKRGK
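Potency values derive from four-parameter Hill fits of normalized qHTS data. The reaction used 10 nM FEN1 preincubated 15 min at room temperature with compound, then 50 nM DNA substrate, read at 0 and 15 min.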
RECQ1 inh: inhibitors of human RECQ1 DNA helicase | P46063 | RECQ1 DNA unwinding, red fluorescence kinetic read | Potency, µM (titrated, usually from 57.3 µM), inactives show top-dose activity, negative = inhibition, hits mostly inhibitors | 0.54% of 240,000 active | AID 2549;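 also: plate controls were vehicle for no effect and no enzyme for full effect; nearly all actives have a fitted effect of over 30% in size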
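RECQ1T1 50 nM; forked duplex (20 bp + 30-nt ss tails) 200 nM, ATP 2 mM final; pH 8.0, 2 mM MgCl2, 2.5 ug/ml poly(dI-dC); 15 min compound preincubation; discontinuous kinetic read over 2 h at RT.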
APEX1 inh: blocks human APE1 abasic DNA cleavage. P27695. recombinant APE1, TAMRA/BHQ-2 abasic DNA cleavage fluorescence. Potency, µM (doses to about 65.8 µM), inactives show at the top dose activity change, negative = inhibition, usual class: inhibitors. 0.35% of 350,000 active. AID 2517;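 also: plate controls were vehicle for no effect and reference inhibitor for full effect; nearly all actives have a fitted effect of over 55% in size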
Target sequence (P27695 whole entry, looked up): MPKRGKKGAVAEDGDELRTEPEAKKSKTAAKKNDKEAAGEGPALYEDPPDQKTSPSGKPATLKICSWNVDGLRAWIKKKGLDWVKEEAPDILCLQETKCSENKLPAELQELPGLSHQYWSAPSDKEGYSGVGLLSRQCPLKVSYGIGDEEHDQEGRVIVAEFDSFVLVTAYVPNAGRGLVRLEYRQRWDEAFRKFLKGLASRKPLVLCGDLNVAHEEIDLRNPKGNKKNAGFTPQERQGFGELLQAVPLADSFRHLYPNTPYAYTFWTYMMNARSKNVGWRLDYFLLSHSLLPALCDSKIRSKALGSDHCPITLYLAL
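Measures dequenching upon AP-site incision of a 5'-TAMRA/3'-BHQ-2 THF-containing duplex, 50 nM; human APE1 0.75 nM after 15 min room-temperature exposure to compound; kinetic three-point read at one-minute spacing.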
An asterisk follows results filed as active; i = inactive; ? = inconclusive; . = no result given; ! = a repeat was not active; [ ] = dose if it differs, or a comment. Calls follow the shape of the dose curve; as a rule, active = well fitted curve in the direction sought with a large enough effect; inconclusive = small, poorly fitted or top-dose-only effect, or another doubt; inactive = no such curve, though single readings can be large; an effect the other way counts as inactive or inconclusive. Unless noted, % is scaled to controls: 0 for no effect and ±100 for the full control effect; potency is read from the fitted curve at half-maximal effect.

SMILES	WRN inhibitor	BLM helicase inh	FEN1 inhibitor	RECQ1 inh	APEX1 inh
CN(Cc1ccco1)C(=O)CCc1nc2sc3c(c2c(=O)[nH]1)CCCC3	-23%	-15%	-13%	.	0%
COc1cc2nc(N3CCN(C)CC3)nc(NC3CC3)c2cc1OC	.	.	-20%	.	.
COc1ccc2[nH]c3c(=O)n(Cc4ccc(C(=O)NCC5CCCO5)cc4)c(=S)[nH]c3c2c1 (centres undefined)	?	-20%	-31%	20µM*	-2%
COc1cc(-c2nnc(COC(=O)c3ccc(C)o3)o2)cc(OC)c1OC	-19%	.	0%	.	24µM*
CC(C)c1ccc(CNCCSc2nnnn2-c2ccccc2)cc1	.	-1%	-20%	.	.
O=C(Nc1ccc2oc(-c3ccccc3F)nc2c1)c1ccc([N+](=O)[O-])o1	4%	-16%	-18%	.	2.7µM*
Fc1ccc(Nc2ncnc3c2nc2n3CCCCC2)c(F)c1	.	-2%	-5%	.	.
CCc1ccc(/C(C)=N/NC(=O)CNC(=O)/C=C/c2ccco2)cc1	28µM*	.	45µM*	.	.
C[C@H](Cc1ccc(O)c(O)c1)[C@@H](C)Cc1ccc(O)c(O)c1	.	.	.	2.5µM*	?
CCCOc1ccccc1-c1nc(SCC(=O)c2ccccc2)n[nH]1	.	-4%	10%	.	.
C/C(=N\NC(=O)c1cc(O)cc(O)c1)c1ccc(NC(=O)Cc2ccccc2)cc1	20µM*	-26%	50µM*	.	1.3µM*
CN(C)c1ccc(/C=C\C=C/c2ccnc3ccccc23)cc1	.	.	50µM*	.	.
N#Cc1c(-c2ccccc2)nc(SCC(=O)N(c2ccccc2)c2ccccc2)[nH]c1=O	-15%	-13%	-5%	-8%	25%
N#C/C(=C\c1ccc(N2CCCCC2)o1)C(=O)Nc1cccc(Br)c1	89µM*	-10%	?	4%	-12%
COc1cccc(=O)c2c(C)n(-c3cc(C)cc(C)c3)c(C)c12	1%	-8%	-6%	-10%	-6%
O=C(O)/C=C/c1ccc([N+](=O)[O-])o1	-25%	-6%	-19%	i	?
CCn1c(=O)c(-[n+]2ccccc2)c(O)c2ccccc21	-5%	0%	35µM*	-9%	-4%
CC[n+]1c(/C=C/N(C)c2ccccc2)n(-c2ccccc2)c2ccc(-c3nc4ccccc4s3)cc21	?	12%	40µM*	-2%	?
Cc1nn(CCCC(=O)NCCc2ccc(Cl)cc2)c(=O)c2c1sc1ccccc12	.	-5%	45µM*	.	.
O=C(C[n+]1ccc(C(=O)N/N=C/c2ccc(OCc3ccccc3)cc2)cc1)c1ccccc1	-15%	35µM*	-19%	-12%	?
Cc1ccc(/C=C(\C#N)C(=O)Nc2cccc(Br)c2)o1	.	-4%	-51%	.	.
Cc1c(C(=O)Nc2ccccc2)cn2c(nc3ccccc32)c1C#N	-13%	-4%	-7%	i	1%
Clc1ccc(N=c2ssnc2Cl)cc1	79µM*	3%	0%	i	2%
COc1cccc(/C=N/NC(=O)c2cc3cc([N+](=O)[O-])ccc3s2)c1O	35µM*	16µM*	50µM*	-20%	2µM*
CCCCc1nn2c(C)c(-c3ccc(OCC)cc3)nc2s1	.	-12%	-20%	.	.
SMILES	WRN inhibitor	BLM helicase inh	FEN1 inhibitor	RECQ1 inh	APEX1 inh
Cc1cc(C)n2c(=S)[nH]nc2n1	56µM*	0%	-1%	-2%	8%
O=C(O)CSc1ncnc2nc[nH]c12	-4%	-3%	-1%	2%	-2%
O=C(O)C1Nc2c(cccc2C(F)(F)F)C2C=CCC12 (centres undefined)	.	-7%	.	.	17µM*
O=C(Cc1nnc(NC(=O)c2ccccc2)s1)N/N=C\c1ccc(O)c(O)c1	18µM*	?	?	.	?
Cn1cccc1CC(=O)N/N=C/C=C/c1ccco1	?	25µM*	-13%	-3%	6%
O=C(Cc1ccccc1I)Nc1ccccc1	.	7%	.	i	11%
c1nc(SSc2ncnc3nc[nH]c23)c2[nH]cnc2n1	40µM*	.	1%	.	.
N#Cc1c(-c2ccccc2)no[n+]1[O-]	.	.	.	-16%	1%
O=c1cc(-c2cccc(O)c2)oc2c(O)c(O)ccc12	.	-1%	.	4.5µM*	?
CCCCOC(=O)c1ccc(NC(=O)CSc2nc3c(c(=O)[nH]2)CCC3)cc1	.	-5%	10%	.	.
Cc1ccccc1NS(=O)(=O)c1cccc(-c2nnc(-c3ccccc3)o2)c1	-18%	-9%	-2%	i	-12%
Cn1c2ccccc2c2cc(/C=N/NC(=O)c3cc(O)cc(O)c3)ccc21	?	-22%	40µM*	.	13µM*
Cc1cc(C)c(NC(=O)CCC(=O)N2Cc3ccccc3Oc3ncccc32)c(C)c1	.	4%	-6%	.	.
CN(Cc1ccccc1)c1ccc(/C=C/c2sc3ccccc3[n+]2C)cc1	.	.	40µM*	.	.
Cc1cccc(-n2c(O)c(C=Nc3ccccc3O)c3ccccc3c2=O)n1	?	16µM*	?	-28%	?
CC(=O)Nc1cc(NC(C)=O)cc(C(=O)N2CCCC3CCCCC32)c1 (centres undefined)	?	-22%	-20%	.	17µM*
CCCN(CCC)C(=O)Cn1c(=O)n(Cc2ccc(C(=O)NCCc3ccc(Cl)cc3)cc2)c(=O)c2ccccc21	.	-8%	17%	.	.
O=C(Nc1nc2ccccc2s1)c1cc(-c2ccco2)nc2ccccc12	50µM*	4%	9%	-7%	5%
COc1cc2c(NC3CCN(C)CC3)nc(N3CCCN(C)CC3)nc2cc1OCCCN1CCCCC1	.	.	22µM*	.	.
Cc1ccc(NC(=O)CSc2nnc(-c3cccc([S+](=O)([O-])N4CCCC4)c3)n2-c2c(C)cccc2C)cc1	.	.	.	.	-9%
CCc1cccc(NC(=O)C(CC)n2nc(C)c3sc4ccccc4c3c2=O)c1 (centres undefined)	.	-1%	10%	.	.
CCOc1ccc(OCC)c(NC(=O)CCc2c(C)nc3c(c2C)c(=O)n(C)c(=O)n3C)c1	.	-11%	-9%	.	.
CCc1nnc(SC(CC)C(=O)Nc2cccc(OC)c2)c2cc3oc(C)cc3n12 (centres undefined)	.	0%	-22%	.	.
